Sampled rows, rich in hits. Any-hit rate of the full collection: about 2%.
EWS-Fli inh = EWS/Fli transcriptional activity inhibition; A673 NR0B1-luciferase reporter, viability-normalised; inhibition, % at 12.6 µM; hit rate 0.67% among 350,000; AID 651661;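 active means mean inhibition of at least 50% after viability correction, with every replicate also passing that limit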;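 further: firefly luciferase signal divided by Alamar Blue viability fluorescence both relative to DMSO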
KKLEB tox = CF airway cell cytotoxicity counter-screen; hit rate 0.36% among 360,000; activity change (cytotoxicity), % at 5 µM; KKLEB CF airway cells viability, ATPlite luminescence, overnight; active compounds read low; cells stimulated with P. aeruginosa culture filtrate; AID 602141;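 active means corrected activity change at or below -50% at 5 µM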
LGR2 antag = Drosophila LGR2 receptor signaling inhibition; inhibition, % at 9.99 µM; HEK293 LGR2, CRE-luciferase, bursicon-stimulated, 4 h; hit rate 0.35% among 380,000; AID 720647;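 active means drop in luminescence signal, shown as inhibition above about 50% in the replicate tests, limit read from the data, passing the limit was not always enough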;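 further: agonist challenge used bursicon conditioned medium at about half maximal strength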
Shn3 inh set2 = inhibitors of Schnurri-3 3'UTR reporter in osteoblasts; Clone20 osteoblast Shn3 3'UTR firefly luciferase, 24 h; hit rate 0.52% among 360,000; inhibition, % at 12.5 µM;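 active means mean inhibition of at least 75% with every replicate also reaching 75%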;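 further: 0% = median of neutral control wells and 100% = pilot-screen positive control compound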
CF NFkB inh = inhibitors of cystic fibrosis induced NF-kB; KKLEB NF-kB-GFP reporter, PAF-induced, GFP fluorescence overnight; inhibition, % at 5 µM; hit rate 0.86% among 360,000; AID 588850;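 active means at least 50% inhibition at 5 µM, scaled per plate between neutral and stimulator controls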;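 further: PAF is a Pseudomonas aeruginosa culture filtrate used as stimulus; plate controls were PAF-stimulated DMSO wells for no effect and unstimulated DMSO wells for full effect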
PAX8 reporter = inhibitors of PAX8 transcriptional activity in RMG-I cells | RMG-I TPO-luciferase reporter, SteadyGlo, 24 h | inhibition, % at 12.6 µM | hit rate 1.2% among 360,000;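 active means mean replicate inhibition at least 60% with every replicate also reaching 60%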;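 further: luciferase light reporting Pax8 driven TPO promoter activity; plate controls were median of neutral control wells for no effect and mitoxantrone controls for full effect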
* = called active by the depositor; ! = not active in a repeat.

`N#C[C@H]1[C@H](c2ccc(-c3ccccc3)cc2)[C@H](CO)N1C(=O)Cc1ccncc1` gave EWS-Fli inh 3, LGR2 antag 2 and PAX8 reporter 14.
CC1CCN(c2ccc(-c3cccc(NC(=O)C(F)(F)F)c3)nn2)CC1 was read as KKLEB tox -66*, LGR2 antag 97*, Shn3 inh set2 83, CF NFkB inh 22 and PAX8 reporter 94*.
C[C@@H]1CN([C@@H](C)CO)C(=O)Cc2cc(NC(=O)Nc3ccc(F)cc3)ccc2O[C@H]1CN(C)Cc1ccc(Cl)c(Cl)c1 was read as EWS-Fli inh 40, LGR2 antag 8 and PAX8 reporter 105*.
For O=C(C[C@@H]1C[C@@H]2c3cc(NS(=O)(=O)c4ccc(F)cc4)ccc3O[C@@H]2[C@H](CO)O1)NCc1ccc(Oc2ccccc2)cc1 the results were EWS-Fli inh 25, KKLEB tox -39, LGR2 antag 7, Shn3 inh set2 48, CF NFkB inh 17 and PAX8 reporter 56.
For CCc1ccc(OCC(=O)NC(NC(=S)Nc2ccc(Cl)cc2)C(Cl)(Cl)Cl)cc1 (stereo unspecified) the results were EWS-Fli inh 19, KKLEB tox -16, LGR2 antag 27, Shn3 inh set2 86*, CF NFkB inh 27 and PAX8 reporter 82*.
Screening C=CC[C@H](CC(=O)N(CCO)Cc1ccccc1)C(=O)N[C@@H](COC(=O)[C@@H](CC=C)Cc1ccc(F)cc1)Cc1c[nH]c2ccccc12 returned EWS-Fli inh 0, KKLEB tox 7, LGR2 antag 10, Shn3 inh set2 -12, CF NFkB inh 7 and PAX8 reporter 69*.
Screening CC(C)(C)S(=O)N1Cc2cc(C(=O)NCCCN3CCOCC3)nc(-c3cccc(-c4cccc(F)c4)c3)c2[C@@H]1CCO (stereo partly specified) returned EWS-Fli inh 5 and PAX8 reporter 27.
`CCc1ccc(NC(=O)C2CCN(S(=O)(=O)c3ccc4c(c3)NC(=O)C(C)S4)CC2)cc1` (stereo unspecified) gave KKLEB tox -1, LGR2 antag 6, Shn3 inh set2 90*, CF NFkB inh 14 and PAX8 reporter 38.
For CN1C(=O)c2cc(NC(=O)c3cccs3)ccc2OC[C@H]2O[C@H](CC(=O)NCCN3CCCCC3)CC[C@@H]21 the results were EWS-Fli inh 7, LGR2 antag -14 and PAX8 reporter -12.
`CC(=O)c1sc2c(c1OC(=O)c1ccc(Cl)cc1Cl)c(=O)n(-c1ccccc1)c(=S)n2-c1ccccc1` gave EWS-Fli inh -7, KKLEB tox -17, LGR2 antag 15, Shn3 inh set2 -9, CF NFkB inh 54* and PAX8 reporter -15.
`COc1cc(C(=O)Nc2ccc3c(c2)Cc2ccccc2-3)cc(OC)c1OC` gave EWS-Fli inh 17, KKLEB tox 2, Shn3 inh set2 7, CF NFkB inh 8 and PAX8 reporter 13.
Screening CCOC(=O)c1c(CSc2nc(C)cc(C)c2C#N)n(C)c2cc(Br)c(OC(C)=O)cc12 returned EWS-Fli inh -4, KKLEB tox -55*, LGR2 antag 12, Shn3 inh set2 77, CF NFkB inh 40 and PAX8 reporter 10.
CCCCOC(=O)c1[nH]c2c(c1C)C(=O)CC(c1cc(OC)c(OC)c(OC)c1)C2 (stereo unspecified) was read as EWS-Fli inh 28, KKLEB tox -7, LGR2 antag 11, Shn3 inh set2 82*, CF NFkB inh 3 and PAX8 reporter 45.
Screening C=CCOc1c(/C=N\NC(N)=O)cccc1OC returned EWS-Fli inh 6, KKLEB tox 6, LGR2 antag 4, Shn3 inh set2 4, CF NFkB inh -5 and PAX8 reporter 1.
Screening CCOC(=O)c1cccc(NC(=O)c2ccc(NC(=O)c3ccco3)cc2)c1 returned KKLEB tox 21, LGR2 antag -7, Shn3 inh set2 13, CF NFkB inh -16 and PAX8 reporter -1.
Screening COCCCN(C(=O)c1ccc(N2CCCC2=O)cc1)c1c(N)n(Cc2ccccc2)c(=O)[nH]c1=O returned EWS-Fli inh -3, KKLEB tox 4, LGR2 antag 16, Shn3 inh set2 -4, CF NFkB inh -5 and PAX8 reporter -9.
c1ccc(-c2cc3ccccc3[nH]2)cc1 was read as EWS-Fli inh -88, KKLEB tox -94*, LGR2 antag -61, Shn3 inh set2 -61, CF NFkB inh 12 and PAX8 reporter -141.
`Oc1ccc(-c2n[nH]c(C(F)(F)F)c2-c2ccccc2)c(O)c1` gave EWS-Fli inh 8, KKLEB tox -20, LGR2 antag 4, Shn3 inh set2 87*, CF NFkB inh 6 and PAX8 reporter 7.
C[C@@H]1CCCCO[C@H](CN(C)S(=O)(=O)c2ccc(F)cc2)[C@H](C)CN([C@@H](C)CO)C(=O)c2cc(NC(=O)c3ccncc3)ccc2O1 was read as EWS-Fli inh -5 and LGR2 antag -19.
C[C@@H]1CN([C@H](C)CO)C(=O)c2cc(C#Cc3ccccn3)cnc2O[C@@H]1CN(C)Cc1ccccc1 was read as EWS-Fli inh 10 and LGR2 antag -4.
`C=CCn1c(=O)/c(=C/c2ccc(O)cc2)s/c1=C(/C#N)c1nnc2n1CCCCC2` gave EWS-Fli inh 4, KKLEB tox 0, LGR2 antag 10, Shn3 inh set2 13 and CF NFkB inh 10.
For O=C(NCc1ccncn1)[C@H]1[C@H](CO)[C@H]2Cn3c(ccc(-c4ccc(F)cc4)c3=O)[C@H]2N1CC1CC1 the results were EWS-Fli inh 3, LGR2 antag -14 and PAX8 reporter 16.
COc1ccc(C(=O)Nc2ccccc2C(=O)N/N=C/c2ccncc2)cc1OC was read as EWS-Fli inh -22, KKLEB tox -60*, LGR2 antag inconclusive, Shn3 inh set2 -41, CF NFkB inh 12 and PAX8 reporter -45.
COc1ccc(-c2cn3cc(C(=O)NN)ccc3n2)cc1 was read as EWS-Fli inh -38, KKLEB tox 12, LGR2 antag -47, Shn3 inh set2 -83, CF NFkB inh -6 and PAX8 reporter -87.
For CO[C@H]1CN(C)C(=O)c2cc(NC(=O)c3ccccc3F)ccc2OC[C@H](C)N(CC2CC2)C[C@@H]1C the results were EWS-Fli inh 8, LGR2 antag 13 and PAX8 reporter -2.
Screening CCNC(=O)C[C@H]1CC[C@H]2[C@@H](COc3ccc(NC(=O)Cc4ccccc4)cc3C(=O)N2C)O1 returned EWS-Fli inh 4, LGR2 antag 10 and PAX8 reporter 4.
For CCOC(=O)c1cnc(SCC(=O)Nc2cc(OC)cc(OC)c2)nc1N the results were KKLEB tox -15, Shn3 inh set2 78, CF NFkB inh 12 and PAX8 reporter 20.
